The whole screen tested about 320,000 compounds, of which about 2,100 (0.66%) were called active. Inconclusive results (about 53%) are left out. This is one part of a sample in which actives are shown more often than they occur. The call rests on the fitted dose curve; in most records, active means well fitted inhibition curve with a large enough effect in the signal ratio, with a control signal flat (not every such curve was filed as active); inconclusive means small, poorly fitted or top-dose-only effect, or effect the other way, or a change in a side signal; inactive means flat fitted curve, though single readings scatter; the % refers to the signal ratio.
Assay: qHTS Assay for Lipid Storage Modulators in Drosophila S3 Cells;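 on cell number change: cells counted by Cell Tracker Red CMTPX staining in the red channel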
Settings: BODIPY lipid droplet fluorescence, 18-24 h, cells fed with added oleic acid; cell number change: measured here: cell count max response; series mostly up to 46.1 µM
Method in brief: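 Drosophila S3 cells got compounds at several concentrations plus oleic acid (400 uM solution). Laser-scanning cytometry with 488 nm excitation read lipid droplets at 500-530 nm and cells at 575-640 nm. Percent activity was relative to 20 uM Triacsin C.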
Potency means the concentration at half of the fitted maximal effect.

SMILES | Potency | cell number change [%]
CCc1c(C)sc(NC(=S)N2CCN(C(=O)C3CCCO3)CC2)c1C(=O)OC (centres undefined) | inactive | –
O=C1CCN(Cc2ccccc2)CCN1CCO | inactive | 13.2
O=C(Cn1cccc1C(=O)c1ccccc1)NCCCN1CCOCC1 | inactive | -0.598
Cc1ccc[n+](CC(=O)N2CCCc3ccccc32)c1 | inactive | -16.8
CN(CC(=O)NCc1ccc(F)cc1)S(=O)(=O)c1ccc2c(c1)c(=O)n(C)c(=O)n2C | inactive | –
O=C(CNS(=O)(=O)c1ccc(Br)s1)NC1CCCc2ccccc21 (centres undefined) | inactive | -8.37
CCN(CC)S(=O)(=O)c1ccc(C(=O)NCCOC(=O)c2ccc(F)cc2F)cc1 | 4.61 µM (active) | –
COc1ccc2c(c1)CCc1c(C(=O)NCc3ccc(Cl)cc3)noc1-2 | inactive | 3.58
Cc1csc(NC(=O)c2ccc(Cn3nc(C)c(Br)c3C)o2)n1 | 7.31 µM (active) | -7.94
O=C(CN1CCN(c2ccccc2F)CC1)Nc1ccc2c(c1)CCC2 | inactive | -8.56
Cc1cc(C)c(-c2csc(NC(=O)/C=C/c3cccs3)n2)c(C)c1 | 16.4 µM (active) | -27.5
Cc1cc(N2CCN(c3ccccc3)CC2)n2cc(-c3ccccc3)nc2n1 | inactive | 0.751
COc1ccccc1CNC(=O)CCS(=O)(=O)c1ccc2c(c1)CC(C)N2C(=O)C1CC1 (centres undefined) | inactive | -19.6
CCCCCC/C=N/Nc1nnc(Cc2ccc(OC)c(OC)c2)c(=O)[nH]1 | inactive | –
COc1ccccc1CNC(=O)C1CCCN(S(=O)(=O)c2cnc[nH]2)C1 (centres undefined) | inactive | 23
COc1ccc(CCN(/C=C2\Sc3ccccc3C2=O)C(C)=O)cc1OC | inactive | 23.5
NC(=O)C1CCN(c2ccnc3cc(Cl)ccc23)CC1 | inactive | -7.1
COc1ccc(CCNC(=O)c2cc3c(=O)n4ccccc4nc3n(Cc3ccco3)c2=N)cc1OC | inactive | -20.4
COc1ccccc1CC(=O)NCCc1c[nH]c2ccccc12 | 0.231 µM (active) | 10.3
COc1ccc(C(=O)COC(=O)C(CCSC)NC(=O)COc2ccccc2)cc1 (centres undefined) | inactive | -12.5
O=S(=O)(c1ccc(Cl)cc1)c1cnc2ccccc2n1 | 29.1 µM (active) | -118
CC(NS(=O)(=O)c1ccc(OCC(=O)NCc2ccncc2)cc1)c1ccccc1 (centres undefined) | inactive | 0.901
C=CCn1c(C)cc(C(=O)COC(=O)c2ccc(N)c([N+](=O)[O-])c2)c1C | inactive | 5.39

SMILES | Potency | cell number change [%]
CS(=O)(=O)N1CCC(C(=O)Nc2ccc(Cl)c(C(F)(F)F)c2)CC1 | inactive | -15.8
CCOC(=O)c1c(NC(=O)c2ccc(C)cc2)sc2c1CC(C)(C)NC2(C)C | inactive | -1.96
Nc1nc2ccc(Oc3ccccc3)cc2s1 | inactive | -7.07
CCCNc1c(NS(=O)(=O)c2ccc(C)c(C)c2)c(=O)oc2ccccc12 | 0.291 µM (active) | -4.13
CCOc1ccc(NC(=O)CCS(=O)(=O)c2ccc(C)cc2)cc1 | inactive | 9.92
Cn1nc(-c2ccccc2)cc1NC(=O)Nc1ccccc1F | inactive | -4
CC1(C)CC(N2CCOCC2)=CC(=[N+]2CCOCC2)C1 | inactive | 3.66
Cc1onc(-c2ccccc2)c1C(=O)Nc1ccncc1 | inactive | 12.5
CCOc1ccccc1N(CC(=O)NCc1ccco1)C(=O)CCC(=O)Nc1nccs1 | 2.59 µM (active) | -1.71
Cc1csc(NC(=O)c2cnc3ccccc3n2)n1 | 1.64 µM (active) | –
CCCn1c(NC(=O)c2ccco2)nc2ccccc21 | inactive | -15.8
CC(=O)N1CCc2cc(Br)cc(S(=O)(=O)N3CCCCC3)c21 | inactive | -26.2
CNC(=S)N/N=C/c1c(C(=O)OC)cnn1-c1ccc(F)cc1F | inactive | 9.07
Cc1cc(Br)ccc1SCC(=O)N1CCN(S(=O)(=O)c2ccccc2)CC1 | inactive | 10.8
CC1CCN(CCCNC(=O)C2CCC(CNS(=O)(=O)c3cccc4nsnc34)CC2)CC1 (centres undefined) | inactive | –
O=C(CN1CCCCCC1)Nc1cccc(NC(=O)CN2CCCCCC2)c1 | inactive | -11.3
COC(=O)c1oc(-c2ccc(Cl)cc2)nc1C | inactive | -10.5
CCn1c(SCC(=O)Nc2ccc(C(C)=O)cc2)nnc1C1CC1 | inactive | 13.3
Cc1cc(NC2CCCC2)n2nc(C)c(-c3ccccc3)c2n1 | inactive | -2.08
CCOc1ccc(C(=O)Nc2ccccc2-c2ccccc2)cc1Cl | inactive | -2.51
Cc1cc(C)nc(NC(=O)c2c(Cl)cccc2Cl)n1 | inactive | 0.843
COC(=O)c1c(NC(=O)c2ccco2)sc(C(=O)N2CCCC2)c1C | inactive | -26.3
O=c1ccc2c([nH]1)CCCCCCCCCC2 | inactive | 10

SMILES | Potency | cell number change [%]
CC(NC(=O)c1cc(S(=O)(=O)N2CCCC2)ccc1Cl)c1ccccn1 (centres undefined) | inactive | 12.8
CC1(C)CC(=O)N(c2ccccc2)C1(C)O (centres undefined) | 0.164 µM (active) | 6.8
O=C(Nc1ccc(OCC(=O)N2CCOCC2)cc1)c1cncc(Br)c1 | inactive | 9.01
CN(C)S(=O)(=O)N1CCN(S(=O)(=O)N2CCOCC2)CC1 | inactive | 6.09
COc1ccc(C(C(=O)NCC2CCCO2)N(Cc2cccs2)C(=O)c2snc(C(N)=O)c2N)cc1OC (centres undefined) | inactive | 25.6
Cc1nccc2[nH]c(=O)c(C(=O)NC3CCCCC3C)cc12 (centres undefined) | inactive | 3.44
Cc1ccc2nc(SC(C)C(=O)N3CCCC3)[nH]c2c1 (centres undefined) | inactive | 17.4
COc1ccc(/C=C2\SC(=S)N(CCC(=O)N3CCCCC3CCO)C2=O)cc1 (centres undefined) | 20.6 µM (active) | -3.06
Cc1ccc(Nc2nc(N)nc(CN3CCN(C)CC3)n2)cc1 | 25.9 µM (active) | -12
CCC(C)c1ccc(S(=O)(=O)N2CCN3CCCC3C2)cc1 (centres undefined) | inactive | -6.32
CC1(C)CC(=O)C2=C(C1)OC(N)=C(C#N)C2c1ccsc1 (centres undefined) | inactive | –
O=C(/C=C/c1ccco1)c1ccc(NC(=O)C23CC4CC(CC(C4)C2)C3)cc1 | 16.4 µM (active) | -23.6
CC(=O)Nc1ccc(S(=O)(=O)NC(CC(=O)NC2CCCCC2C)C(C)C)cc1 (centres undefined) | inactive | –
CC1CN(C/C(=N\O)C23CC4CC(CC(C4)C2)C3)CC(C)O1 (centres undefined) | inactive | -15.5
COc1cccc(NC(=O)CN(C)C(=O)c2cn(-c3ccccc3)nc2-c2cccnc2)c1 | inactive | -3.75
OCC1(CCc2ccccc2)CCN(Cc2cnc(N3CCCC3)s2)CC1 | inactive | -1.4
COc1ccc(NC(=O)COC(=O)C2CC(=O)N(Cc3ccc(C)cc3)C2)cc1 (centres undefined) | 2.06 µM (active) | -4.17
COC(=O)C(C)Sc1nnc(SC(C)C(=O)OC)s1 (centres undefined) | inactive | 26.4
CCCN1C2CCCC1CC(NC(=S)NCCCOCC)C2 (centres undefined) | inactive | -29.4
CC(C)Sc1nc2c(cnn2-c2ccc(F)cc2)c(=O)[nH]1 | inactive | –
Cc1cc[n+]2c3c(cccc13)CCC2 | inactive | 21.6
Cc1ccc(C)c(NC(=O)COc2coc(CN3CCc4ccccc4C3)cc2=O)c1 | 6.51 µM (active) | -25.7
CC(C)CNC(=O)c1cccc2c1-c1ccccc1C2=O | inactive | 24.1

SMILES | Potency | cell number change [%]
CCCCCCCNC(=O)C1(CC2CC(c3cccc(Br)c3)=NO2)CCN(C(=O)c2cc(OCC)c(OCC)c(OCC)c2)CC1 (centres undefined) | inactive | -10.9
COc1ccc(CNC(=O)[C@H](C)NC(=O)C2CCN(S(=O)(=O)c3ccc(C)cc3)CC2)cc1 | inactive | -4.43
CCCc1ccc2oc(C(=O)N3CCN(c4cnccn4)CC3)c(C)c2c1 | inactive | -14.5
Cc1ccccc1N(Cc1cc(=O)[nH]c2ccccc12)C(=O)CCl | inactive | 13.2
O=C(c1cc2n(n1)C(C(F)(F)F)CC(c1ccc(Cl)cc1)N2)N1CCCC1 (centres undefined) | inactive | –
Cc1cc(-c2nnc(CCC(=O)N(C)CCc3ccccc3)o2)no1 | inactive | 4.46
CCOC(=O)COc1ccc(Br)cc1/C=C/c1[nH]c(=O)[nH]c(=O)c1[N+](=O)[O-] | inactive | -18.1
Cc1cc(OC(C)C(=O)N2CCN(c3ccccc3)CC2)c2c(C)c(C)c(=O)oc2c1 (centres undefined) | inactive | 5.19
Cc1cc(C)cc(OCC(=O)OCC(=O)NCc2cccs2)c1 | inactive | -3.19
Cc1noc(C)c1COc1ccc(C(=O)N(C)CCOc2ccccc2)cc1 | 8.2 µM (active) | -18.6
CCC(=O)Nc1c2c(nn1-c1ccccc1)CSC2 | inactive | 19
CCc1nnc(NC(=O)CCC(=O)NCc2ccc(C)cc2)s1 | inactive | –
COc1cc(NC(=O)c2ccccc2Cl)ccc1NC(=O)c1cccs1 | inactive | 16.4
COc1ccccc1-n1cnnc1SCC(=O)N1CCOCC1 | 0.0146 µM (active) | -10.4
CCC(CC)NC(=O)Nc1ccc(C)cc1 | inactive | -11.1
CCOC(=O)c1cccc(NC(=O)C(NS(=O)(=O)c2ccc3c(c2)CCN3C(C)=O)C(C)C)c1 (centres undefined) | inactive | 9.06
O=c1oc2ccccc2c(N2CCCCC2)c1CN1CCCC1 | inactive | 20.3
CCC(C)NC(=O)NCc1ccccc1F (centres undefined) | inactive | 2.87
Fc1ccc(NC(=S)N2CCc3ccccc32)cc1 | 16.4 µM (active) | -10.9
CCOCCCNC(=O)c1cc2c(=O)n3cccc(C)c3nc2s1 | inactive | 22
Cc1cc(NS(=O)(=O)c2ccc3c(c2)OCCO3)no1 | inactive | 5.55

Source: PubChem BioAssay AID2685 (National Center for Advancing Translational Sciences (NCATS), 2010)
